Test results published in ChEMBL document CHEMBL1157539, “Thousands of chemical starting points for antimalarial lead identification” (Nature, 2010).

Assays:
Format in all cases: functional
[1] = tested on: Plasmodium falciparum; assay: GSK_TCMDC: Inhibition of Plasmodium falciparum 3D7 in whole red blood cells, using parasite LDH activity as an index of growth. Test compounds present at 2uM
[2] = tested on: Plasmodium falciparum; assay: GSK_TCMDC: Inhibition of Plasmodium falciparum Dd2 in whole red blood cells, using parasite LDH activity as an index of growth. Test compounds present at 2uM
[3] = tested on: HepG2; assay: GSK_TCMDC: Percent inhibition of human HepG2 cell line. Test compounds present at 10uM.

CCCc1cc(C(=O)N[C@@H](Cc2ccccc2)[C@H](O)CNC(C)(C)c2cccc(OC)c2)c(F)c(N2CCCC2=O)c1.O=CO
Inhibition [1]: 98% | Inhibition [2]: 98% | Inhibition [3]: 7%

Cc1ccc2nc(Cl)c3cc(C(=O)NCCCN4CCCC4)sc3c2c1
Inhibition [1]: 89% | Inhibition [2]: 40% | Inhibition [3]: 26%

CC(C)NCc1cccc(-c2cccc(NC(=O)c3cccc(Cl)c3)c2)c1.O=C(O)C(F)(F)F
Inhibition [1]: 98% | Inhibition [2]: 38% | Inhibition [3]: 36%

Cc1cc(C)cc(CC(=O)N2CCC(n3c(C)nc4ccc(C)cc43)CC2)c1
Inhibition [1]: 100% | Inhibition [2]: 100% | Inhibition [3]: 52%

Cc1cc(C)c2oc(-c3cccc(NC(=O)c4ccc([N+](=O)[O-])o4)c3C)nc2c1
Inhibition [1]: 90% | Inhibition [2]: 67% | Inhibition [3]: 0%

Fc1ccc2[nH]c(-c3ccc(-c4ccc(CNCc5cnn(-c6ccccc6)n5)cc4)cc3)nc2c1.O=C(O)C(F)(F)F
Inhibition [1]: 98% | Inhibition [2]: 47% | Inhibition [3]: 41%

Cl.NC1=NC(c2ccccc2)N(c2ccccc2)C(N)=N1 (centres undefined)
Inhibition [1]: 96% | Inhibition [2]: 85% | Inhibition [3]: 0%

CCCNc1ccc2nccc(CCN3CCC(NCc4ccc5c(n4)NC(=O)CS5)CC3)c2n1
Inhibition [1]: 100% | Inhibition [2]: 0% | Inhibition [3]: 24%

COc1cc2c(Nc3ccc(Br)cc3F)ncnc2cc1OCC1CCN(C)CC1.Cl
Inhibition [1]: 97% | Inhibition [2]: 16% | Inhibition [3]: 10%

Cc1cc2nc(-c3ccc(C(=O)NCc4ccc(C(C)(C)C)cc4)cc3)[nH]c2cc1C
Inhibition [1]: 100% | Inhibition [2]: 59% | Inhibition [3]: 3%

CC(C)c1ccc(NC(=O)NC2CCN(CCCCCN(C)C(=O)/C=C/c3ccc(Cl)c(Cl)c3)C2)cc1 (centres undefined)
Inhibition [1]: 99% | Inhibition [2]: 3% | Inhibition [3]: 28%

Cn1cnc2c(Nc3ccncc3)nc(-c3ccc4c(c3)OCO4)nc21.O=C(O)C(F)(F)F
Inhibition [1]: 96% | Inhibition [2]: 2% | Inhibition [3]: 19%

CC(=O)Nc1ccc(COc2ccc(Nc3ccnc4cc(-c5ccccn5)ccc34)cc2)cc1.Cl
Inhibition [1]: 99% | Inhibition [2]: 94% | Inhibition [3]: 99%

NCC1CCCN1Cc1cccc(-c2cccc(-c3nc4cc(F)ccc4[nH]3)c2)c1.O=C(O)C(F)(F)F (centres undefined)
Inhibition [1]: 100% | Inhibition [2]: 65% | Inhibition [3]: 10%

COc1ccc(N2CCN(CCCOc3ccc(NC(=O)c4cc(Cl)cc(Cl)c4)cc3)CC2)c(OC)c1
Inhibition [1]: 100% | Inhibition [2]: 41% | Inhibition [3]: 38%

CCCCCCCc1c(C)nc2ccccc2c1O
Inhibition [1]: 98% | Inhibition [2]: 96% | Inhibition [3]: 0%

CC(C)Cc1nc2nc(N)nc(N)c2cc1C(C)C
Inhibition [1]: 96% | Inhibition [2]: 3% | Inhibition [3]: 67%

CC(=O)Nc1ccc(Nc2c3ccccc3nc3ccccc23)cc1
Inhibition [1]: 89% | Inhibition [2]: 62% | Inhibition [3]: 41%

COc1ccc(C(=O)Nc2ccc(-c3ccc([N+](=O)[O-])cc3)cc2)cc1CCCN(C)C.Cl
Inhibition [1]: 98% | Inhibition [2]: 9% | Inhibition [3]: 20%

CN1CCC(c2nc(N)no2)C1.O=C(O)C(=O)O (centres undefined)
Inhibition [1]: 95% | Inhibition [2]: 2% | Inhibition [3]: 15%

CCCCCC(=O)N1CCOC(CCN2CCC(c3ccccc3)CC2)(c2ccc(Cl)c(Cl)c2)C1 (centres undefined)
Inhibition [1]: 89% | Inhibition [2]: 51% | Inhibition [3]: 17%

CC(=O)N/N=C/[C@H](CCc1ccccc1)NC(=O)[C@H](CC(C)C)NC(=O)c1ccc(OCCN2CCOCC2)cc1
Inhibition [1]: 96% | Inhibition [2]: 87% | Inhibition [3]: 4%

CCC(CC)N1C(=O)C(c2ccccc2)(c2ccccc2)N=C1N.O=CO
Inhibition [1]: 96% | Inhibition [2]: 61% | Inhibition [3]: 14%

COc1ccc(Oc2cnc(N)nc2N)c(C(C)C)c1
Inhibition [1]: 97% | Inhibition [2]: 0% | Inhibition [3]: 58%

COc1ccc(OC)c(NC(=O)CSc2nc(-c3ccccc3Cl)ns2)c1
Inhibition [1]: 95% | Inhibition [2]: 32% | Inhibition [3]: 0%

CC(=NNC(S)=NCCc1ccccc1)c1ccccn1
Inhibition [1]: 100% | Inhibition [2]: 99% | Inhibition [3]: 73%

O=C(/C=C/c1ccc(Cl)c(Cl)c1)NCCCCCN1CCC(C(=O)Nc2ccc(F)c(Cl)c2)CC1
Inhibition [1]: 100% | Inhibition [2]: 0% | Inhibition [3]: 25%

CCn1ccc2c(N3CCCCS3(=O)=O)cc(C(=O)N[C@@H](Cc3ccccc3)[C@H](O)CNC3CCCCC3)cc21
Inhibition [1]: 98% | Inhibition [2]: 98% | Inhibition [3]: 1%

CN=C(S)NN=C(C)c1ccccn1
Inhibition [1]: 98% | Inhibition [2]: 99% | Inhibition [3]: 64%

COc1ccc(CNC2Cc3ccccc3C2)cc1-c1ccc(S(=O)(=O)NCCN2CCCC2)cc1.O=C(O)C(F)(F)F
Inhibition [1]: 100% | Inhibition [2]: 61% | Inhibition [3]: 40%

CCCNCc1ccc(-c2ccc(CN(CCOC)C(=O)COc3ccccc3Cl)cc2)nc1.O=C(O)C(F)(F)F
Inhibition [1]: 96% | Inhibition [2]: 29% | Inhibition [3]: 0%

COc1ccc([N+](=O)[O-])cc1N(Cc1ccccc1-c1ccccc1)S(=O)(=O)c1ccc(C(F)(F)F)cc1
Inhibition [1]: 96% | Inhibition [2]: 66% | Inhibition [3]: 3%

O=C(/C=C/c1ccc(Cl)c(Cl)c1)N1CCC(CN2CCC(c3c[nH]c4cnccc34)CC2)CC1
Inhibition [1]: 100% | Inhibition [2]: 100% | Inhibition [3]: 39%

Cc1ccc(Nc2nc(N/N=C/c3cccc(O)c3)nc(Nc3ccc([N+](=O)[O-])cc3)n2)cc1C
Inhibition [1]: 100% | Inhibition [2]: 69% | Inhibition [3]: 0%

Cc1ccc(N(CCC(=N)N)Cc2ccccc2)cc1.Cl
Inhibition [1]: 96% | Inhibition [2]: 95% | Inhibition [3]: 6%

C=Cc1ccc(-c2c(C)[nH]c(C)c(Br)c2=O)cc1
Inhibition [1]: 98% | Inhibition [2]: 96% | Inhibition [3]: 0%

COc1ccccc1NC(=O)Nc1cccc(-c2ccc(-c3nc4cccc(C)c4[nH]3)s2)c1
Inhibition [1]: 100% | Inhibition [2]: 46% | Inhibition [3]: 19%

O=C(Cc1cccc(OCCCN(Cc2cccc(C(F)(F)F)c2Cl)CC(c2ccccc2)c2ccccc2)c1)NCc1ccco1
Inhibition [1]: 94% | Inhibition [2]: 84% | Inhibition [3]: 2%

N#Cc1ccc2c(c1)CN(C1CCC(NC(=O)C3=Cc4cc(Cl)ccc4OC3)CC1)CCC2 (centres undefined)
Inhibition [1]: 93% | Inhibition [2]: 8% | Inhibition [3]: 0%

CC1(C)CCNc2cc(NC(=O)c3ccc(-c4ncccc4C(F)(F)F)cc3)ccc21.Cl
Inhibition [1]: 97% | Inhibition [2]: 86% | Inhibition [3]: 7%

NC(=O)c1sc(-n2cnc3ccccc32)cc1OCc1ccccc1[N+](=O)[O-]
Inhibition [1]: 99% | Inhibition [2]: 46% | Inhibition [3]: 10%

COc1cc(NC(=O)c2sc(-c3ccc(Cl)cc3)cc2Cl)ccc1OCCN1CCCC1.O=C(O)/C=C\C(=O)O
Inhibition [1]: 93% | Inhibition [2]: 21% | Inhibition [3]: 72%

CN1CCN(CCCN(Cc2cccc(-c3ccc(CNCc4ccc5c(c4)OCO5)cc3)c2)C(=O)Nc2ccccc2)CC1.O=C(O)C(F)(F)F
Inhibition [1]: 98% | Inhibition [2]: 69% | Inhibition [3]: 39%

CCOc1ccc2c(=NN=Cc3ccc(F)cc3)cc(C)[nH]c2c1
Inhibition [1]: 100% | Inhibition [2]: 99% | Inhibition [3]: 22%

CCNc1cc(C(=O)N[C@@H](Cc2ccccc2)[C@H](O)CNC(C)(C)Cc2ccccc2)cc(N2CCCC2=O)c1.O=CO
Inhibition [1]: 99% | Inhibition [2]: 78% | Inhibition [3]: 1%

COc1c(O)cc2oc(-c3ccc(O)cc3)cc(=O)c2c1O [HISPIDULIN]
Inhibition [1]: 96% | Inhibition [2]: 0% | Inhibition [3]: 6%

O=C(Nc1cccc(-c2ccc(-c3nc4cc(F)ccc4[nH]3)cc2)c1)c1ccncc1
Inhibition [1]: 100% | Inhibition [2]: 96% | Inhibition [3]: 52%

CC(C)(C)C1CCC(C(=O)c2ccc3ccccc3c2O)CC1 (centres undefined)
Inhibition [1]: 83% | Inhibition [2]: 63% | Inhibition [3]: 0%

CCn1c(Sc2ccc(C#N)c([N+](=O)[O-])c2)nnc1-c1cc(OC)cc(OC)c1
Inhibition [1]: 93% | Inhibition [2]: 82% | Inhibition [3]: 7%

O=C(Nc1ccc(F)cc1)NC1CCN(c2ccnc3ccccc23)C1.O=C(O)C(F)(F)F (centres undefined)
Inhibition [1]: 92% | Inhibition [2]: 2% | Inhibition [3]: 9%

CN(C)c1cc(C(=O)N[C@@H](Cc2ccccc2)[C@H](O)CNC2CCCCC2)cc2[nH]ccc12.O=CO
Inhibition [1]: 98% | Inhibition [2]: 97% | Inhibition [3]: 10%

COc1ccc2nc(N=C3NC4(c5ccccc5)NC(=Nc5nc6ccc(OC)cc6[nH]5)NC4(c4ccccc4)N3)[nH]c2c1.O=C(O)C(F)(F)F (centres undefined)
Inhibition [1]: 100% | Inhibition [2]: 85% | Inhibition [3]: 0%

COc1ccc(CNC2CCN(C)CC2)cc1-c1ccc(S(=O)(=O)NCc2ccccc2)cc1.O=C(O)C(F)(F)F
Inhibition [1]: 100% | Inhibition [2]: 99% | Inhibition [3]: 56%

Cc1[nH]c(C)c(-c2ccc(-c3ccc(OC(F)(F)F)cc3)cc2)c(=O)c1Cl
Inhibition [1]: 98% | Inhibition [2]: 97% | Inhibition [3]: 24%

O=C(Nc1ccc(Cl)cc1)Nc1ccc(-c2ccc(-c3nc4ccccc4[nH]3)cc2)cc1
Inhibition [1]: 100% | Inhibition [2]: 99% | Inhibition [3]: 47%

CCOC(=O)c1c(C)n(-c2ccccc2)c2ccc(OC(=O)COc3ccc(Cl)cc3Cl)cc12
Inhibition [1]: 99% | Inhibition [2]: 87% | Inhibition [3]: 11%

CCc1ccc(CN2CCC(CN(c3ccc(N4CCOCC4)c(F)c3)S(=O)(=O)c3ccc(C(C)(C)CC)cc3)CC2)cc1.Cl
Inhibition [1]: 93% | Inhibition [2]: 94% | Inhibition [3]: 26%

CCN1CCN(c2ccc(Nc3ccnc4ccc(Br)cc34)cc2)CC1
Inhibition [1]: 98% | Inhibition [2]: 86% | Inhibition [3]: 37%

COc1ccc(NC(=O)Nc2nc3ccccc3s2)cc1N1CCN(C)CC1
Inhibition [1]: 95% | Inhibition [2]: 22% | Inhibition [3]: 6%

N#Cc1ccc(-c2nc(CO)c(C(=O)NCCCCN3CCC(c4ccc5c(c4OCC(N)=O)CCCC5)CC3)s2)cc1
Inhibition [1]: 92% | Inhibition [2]: 0% | Inhibition [3]: 9%

O=C(NCc1cccc(C(F)(F)F)c1)c1ccc(CNC(=O)c2ccc(O)c(-c3ccc(Cl)c(Cl)c3)c2)cc1
Inhibition [1]: 92% | Inhibition [2]: 15% | Inhibition [3]: 7%

Cc1cc(=NN=Cc2ccc(F)cc2)c2ccc(F)cc2[nH]1
Inhibition [1]: 99% | Inhibition [2]: 30% | Inhibition [3]: 0%

O=[N+]([O-])c1ccc2nc(Nc3ccc(Cl)c(Cl)c3)c(Nc3ccc(Cl)c(Cl)c3)nc2c1
Inhibition [1]: 100% | Inhibition [2]: 99% | Inhibition [3]: 1%
